High-throughput results (PubChem BioAssay)
ATXN2 expr inh – reduces ATXN2 reporter expression in HEK-293 cells; Potency, µM (doses to about 57 µM), for the others: at the top dose activity change, negative = inhibition, most hits filed as inhibitors; actives 0.72% (n = 360,000); HEK-293 ATXN2-luciferase reporter, luminescence, 24 h; also: % is scaled to controls: 0 for no effect and ±100 for the full control effect; nearly all actives have a fitted effect of over 55% in size
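qHTS (up to 57 uM final) was run with 24 h compound exposure of reporter cells at 37 °C. Each well was multiplexed: SteadyGlo luminescence measured ATXN2-luciferase expression after a fluorogenic Gly-Phe-AFC viability readout (25 uM final).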
Nrf2 inh – blocks Nrf2 signaling; A549 ARE-Fluc reporter, luciferase luminescence, 18-24 h; Potency, µM (top dose mostly 46 µM), for inactives: at the top dose activity change, negative = inhibition, most hits filed as inhibitors; actives 2.1% (n = 360,000); AID 504444; also: % is scaled to controls: 0 for no effect and ±100 for the full control effect; nearly all actives have a fitted effect of over 60% in size
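Reporter: ARE-Fluc in A549. Exposure: 18-24 h, 37 °C, 5% CO2, 5% FBS OPTI-MEM. Readouts: fluorescent cytotoxicity (CellTiter-Fluor), then luminescent Nrf2 signal after BugLite.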
A549 tox – A549 cytotoxicity, counter-screen for Nrf2 inhibitors; A549 ARE-Fluc cells, CellTiter-Fluor viability, 18-24 h; Potency, µM (doses to about 46 µM), without a hit: at the highest dose activity change, negative = cytotoxicity, hits mostly inhibitors; actives 0.16% (n = 390,000); also: % is scaled to controls: 0 for no effect and ±100 for the full control effect
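A549 ARE-Fluc cells in 5% FBS OPTI-MEM, 5000 cells/well, rested 2 h then exposed to compounds in concentration-response for 18-24 h at 37 °C. Viability by CellTiter-Fluor fluorescence (Ex 405/Em 525) after 30 min; luciferase luminescence (BugLite, 15 min, RT) read afterwards.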
TGFb SMAD3 inh – TGF-b pathway inhibition; HepG2 CAGA-GFP TGF-b/SMAD3 reporter, GFP fluorescence, 18 h; TGF-beta stimulated, 500 pg/mL final; Potency, µM (titrated, usually from 46.1 µM), inactives show at the top dose activity, negative = inhibition, actives largely listed as inhibitors; actives 1.2% (n = 410,000); also: % is scaled to controls: 0 for no effect and ±100 for the full control effect; nearly all actives have a fitted effect of over 65% in size
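HEPG2 CAGA-GFP cells (1000/well, DMEM with 1% FBS) were pre-incubated 2 h at 37 degrees C, given compound by pin tool, then stimulated with TGF-beta at 500 pg/mL final for 18 h before per-cell GFP fluorescence imaging.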
S2 tox – viability counter-screen for ATXN expression inhibitors | Potency, µM (highest dose often 56.7 µM), usual class: cytotoxic | actives 0.49% (n = 400,000) | S2 cells (HEK-293 line with an ATXN2-luciferase reporter) viability, CellTiter-Fluor protease fluorescence, 24 h; also: nearly all actives have a fitted effect of over 40% in size
HepG2 viability – HepG2 cytotoxicity, counter-screen for TGF-b inhibitors | HepG2 CAGA-GFP viability, ATP luminescence, 18 h | Potency, µM (doses to about 46.1 µM), without a hit: at the highest dose activity change, negative = cytotoxicity, most hits filed as cytotoxic | actives 0.76% (n = 410,000) | AID 588856
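CellTiter-Glo luminescence gave cytotoxicity after 18 hours at 37 degrees C. The cells were HepG2 CAGA-GFP in 1% FBS DMEM, stimulated with 500 pg/mL TGF-beta after compound addition. %Activity was normalised to no-cell wells (complete cell-killing) and DMSO (no toxicity), and curves were fitted and classified.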
The depositor's hits bear a star; i = inactive; u = inconclusive; x = not tested or not shown; [ ] = another dose, or the depositor's remark. Shown are actives, neighbours in structure and some others; about 3.8% of the full set was active somewhere. Calls follow the shape of the dose curve; as a rule, active = well fitted curve in the direction sought with a large enough effect; inconclusive = small, poorly fitted or top-dose-only effect, or another doubt; inactive = no such curve, though single readings can be large; an effect the other way counts as inactive or inconclusive. Potency is read from the fitted curve at half-maximal effect.

SMILES	ATXN2 expr inh	Nrf2 inh	A549 tox	TGFb SMAD3 inh	S2 tox	HepG2 viability
CCOc1cc(CNc2ccc(O)cc2)ccc1OCc1ccc(Cl)cc1	-8%	-20%	-9%	13µM*	u	-102%
Cc1c(CCOC(=O)CC23CC4CC(CC(C4)C2)C3)sc[n+]1CC(=O)c1ccccc1	-58%	6%	12%	u	x	-109%
CCOC(=O)Cc1csc(NC(=O)COc2cc(C)cc(C)c2)n1	-7%	0%	9%	-15%	i	-12%
COc1cccc(CCN2CCC(CNS(=O)(=O)c3cc(-c4cc(C)no4)ccc3OC)CC2)c1	u	u	-18%	u	i	-43%
Cc1cnc2ccc(I)cc2c1/C=C/c1ccc(N(C)C)cc1	x	x	x	-2%	x	-26%
O=C(Nc1ccc(F)c(Cl)c1)c1cc(C2CCCN(S(=O)(=O)c3cccs3)C2)on1 (centres undefined)	-13%	x	x	8%	u	-15%
CC(C)(O)C#Cc1ccc(N2C(c3ccsc3)=Cc3ccc(F)cc3C2c2c[nH]c3ccccc23)cc1 (centres undefined)	-7%	x	x	x	u	x
CC(C)c1ccc(NC(=O)CCn2c(=O)c3cccn3c3ccccc32)cc1	x	10µM*	-12%	0%	x	-3%
Oc1c(C(c2ccccc2)N2CCOCC2)sc2nc(-c3ccco3)nn12 (centres undefined)	x	x	3%	-5%	x	-15%
O=C(NNC1=Nc2ccccc2SC1)c1ccc(Cl)cc1	14µM*	10µM*	u	-6%	u	7%
COc1ccc(NC(=O)N2CCN(c3cc(-c4noc(C)n4)ccc3C)CC2)c(OC)c1	7%	x	0%	-26%	i	-22%
CCOC(=O)CNC(=O)CSc1nc(C(C)C)nc2c1cnn2-c1ccccc1	x	x	x	0%	i	-80%
COc1cccc(-c2cc(C(=O)Nc3ccc(F)cc3)[nH]n2)c1	77%	2.6µM*	6%	1%	i	-42%
O=C(NCCc1csc(-c2ccc(F)cc2)n1)c1cccc(F)c1	28µM*	x	15%	u	u	-36%
CCOC(=O)c1c(C)[nH]c(C)c1C(=O)Cn1nnc(-c2ccccc2C)n1	-17%	13µM*	-28%	-26%	i	-12%
Cc1nc(-c2ccc(S(=O)(=O)N3CCN(Cc4ccccc4)CC3)s2)cs1	x	16µM*	3%	-24%	i	-2%
O=C(Nc1ccc2oc(-c3ccncc3)nc2c1)c1cccs1	-8%	u	-3%	1%	i	-5%
Cc1ccccc1CC1(CO)CCCN(C(=O)c2cc(Cl)ccc2F)C1 (centres undefined)	3%[11.3 µM]	12µM*	-9%	4%	i	15%
O=C1N/C(=N\N=C\c2cccnc2)SC1Cc1ccc(SC(F)F)cc1 (centres undefined)	13µM*	16µM*	-21%	-8%	u	9%
CC(=O)C1CCC2C3CCC4=CC(=O)CC[C@]4(C)[C@@]3(F)C(O)C[C@]12C (some centres undefined)	-20%	2.9µM*	-4%	-6%	i	-14%
O=C1NC[C@@H](CCCCN2C[C@H](Cc3ccccc3)N(CC3CCCCC3)C(=O)C2=O)N(CCc2ccccc2)C1=O	1%	x	x	x	u	x
O=C(CCC1(C(=O)O)CCC(=O)NC1)NCc1ccccc1 (centres undefined)	2%	u	2%	-1%	i	3%
COc1ccc(Nc2c3c(nc4ccccc24)CCC3)cc1	u	u	u	11µM*	i	-47%
CC(C)(C)c1ccc(C(=O)NCCc2csc(-c3ccc(Cl)cc3)n2)cc1	-12%	x	-9%	13µM*	i	-18%
Cc1ccc(C(C)C)c(OCCCN(C)Cc2ccccc2)c1	-35%	14%	8%	u	i	-57%
SMILES	ATXN2 expr inh	Nrf2 inh	A549 tox	TGFb SMAD3 inh	S2 tox	HepG2 viability
C=CCC[C@@H](Cc1ccc(F)cc1)C(=O)OC[C@@H](NC(=O)[C@@H](CC=C)CC(=O)N[C@@H](CO)Cc1ccccc1)C(C)(C)C	u	21µM*	u	u	22µM*	-1%
CCc1ccc(CNC(=O)C2CCCN(c3nnc(C)c4c(C)n(-c5ccc(OC)cc5)nc34)C2)cc1 (centres undefined)	-20%	3%	-18%	11µM*	u	10µM*
O=C(CCl)c1ccc2c(c1)CCCC2	x	x	x	4%	x	-28%
CCCCCCC[C@@H](C/C=C/CCC(=O)N(C)C/C(=C/Cl)C/C(=C\C(=O)N1C[C@H](O)CC1=O)OC)OC	u	u	-9%	16µM*	u	-104%
CCN(CC)CCNC(=S)Nc1ccc2nc(N3CCCC3)cc(C)c2c1	u	2%	5.8µM*	4%	i	-21%
CCN1CCN(c2ccc(S(=O)(=O)N3CCCCC3)cc2NC(=O)/C=C/c2ccc([N+](=O)[O-])cc2)CC1	32µM*	u	u	-27%	u	-47%
COC(=O)CCCn1c(-c2ccc(C)cc2)c(C)n2c3c(=O)n(C)c(=O)n(C)c3nc12	5%	-27%	-10%	1%	i	-1%
O=Cc1ccc(/C=C2\C=Cc3ccccc32)cc1	x	x	x	3.5µM*	x	-62%
CCOc1ccc(NC(=O)Nc2c[nH]c(=O)[nH]c2=O)cc1	14%	9%	-6%	2%	i	-1%
c1ccc(-c2sc3ccccc3c2-c2ccc(OCCN3CCCC3)cc2)cc1	25µM*	21%	12%	u	u	11µM*
COc1cc(/C=C2/CCCC(C(=O)C(F)(F)F)=C2O)ccc1O	31%	0%	0%	9%	i	-11%
CC1(NC(=O)CC(c2ccccc2)(c2ccccc2)c2ccccc2)CCN(CCCc2ccccc2)C1=O (centres undefined)	-13%	u	u	8.9µM*	u	-21%
CON=C1C[C@]2(C[C@@H]3C[C@@H](C/C=C(\C)C[C@@H](C)/C=C/C=C4\CO[C@@H]5[C@H](O)C(C)=C[C@@H](C(=O)O3)[C@]45O)O2)O[C@H](/C(C)=C/C(C)C)[C@H]1C	x	x	x	x	16µM*	x
Fc1ccc(Nc2nc(N/N=C/c3ccco3)nc(N3CCCCC3)n2)cc1	x	18µM*	-7%	2%	u	-8%
O=S(=O)(/C=C/c1ccccc1)N1CCOCC1	2%	u	-7%	-16%	i	7%
CCCCN(CC)C(=O)CSc1nc2n[nH]c(C)c2c(=N)n1-c1ccc(CC)cc1	x	x	-19%	1.4µM*	x	-69%
CN(C)c1ccc(/C=C/C=N/Nc2nc(N3CCOCC3)nc(N3CCOCC3)n2)cc1	x	-12%	-7%	u	x	-2%
